Assay results: publication PMC4336329 (PLoS ONE, 2015)
Hit rate of the full screen: of about 310,000 compounds, about 14,000 (4.5%) showed an effect of 50% or more. The effect is printed as a negative number. Only a selection was taken, and strong results are over-represented in it overall.

target: human ether-à-go-go-related gene (hERG) potassium channel (human, UniProt Q12809); assay: primary screen, population patch clamp on CHO cells stably expressing hERG; higher = less effect of the substance
Sequence (Q12809 whole entry, looked up): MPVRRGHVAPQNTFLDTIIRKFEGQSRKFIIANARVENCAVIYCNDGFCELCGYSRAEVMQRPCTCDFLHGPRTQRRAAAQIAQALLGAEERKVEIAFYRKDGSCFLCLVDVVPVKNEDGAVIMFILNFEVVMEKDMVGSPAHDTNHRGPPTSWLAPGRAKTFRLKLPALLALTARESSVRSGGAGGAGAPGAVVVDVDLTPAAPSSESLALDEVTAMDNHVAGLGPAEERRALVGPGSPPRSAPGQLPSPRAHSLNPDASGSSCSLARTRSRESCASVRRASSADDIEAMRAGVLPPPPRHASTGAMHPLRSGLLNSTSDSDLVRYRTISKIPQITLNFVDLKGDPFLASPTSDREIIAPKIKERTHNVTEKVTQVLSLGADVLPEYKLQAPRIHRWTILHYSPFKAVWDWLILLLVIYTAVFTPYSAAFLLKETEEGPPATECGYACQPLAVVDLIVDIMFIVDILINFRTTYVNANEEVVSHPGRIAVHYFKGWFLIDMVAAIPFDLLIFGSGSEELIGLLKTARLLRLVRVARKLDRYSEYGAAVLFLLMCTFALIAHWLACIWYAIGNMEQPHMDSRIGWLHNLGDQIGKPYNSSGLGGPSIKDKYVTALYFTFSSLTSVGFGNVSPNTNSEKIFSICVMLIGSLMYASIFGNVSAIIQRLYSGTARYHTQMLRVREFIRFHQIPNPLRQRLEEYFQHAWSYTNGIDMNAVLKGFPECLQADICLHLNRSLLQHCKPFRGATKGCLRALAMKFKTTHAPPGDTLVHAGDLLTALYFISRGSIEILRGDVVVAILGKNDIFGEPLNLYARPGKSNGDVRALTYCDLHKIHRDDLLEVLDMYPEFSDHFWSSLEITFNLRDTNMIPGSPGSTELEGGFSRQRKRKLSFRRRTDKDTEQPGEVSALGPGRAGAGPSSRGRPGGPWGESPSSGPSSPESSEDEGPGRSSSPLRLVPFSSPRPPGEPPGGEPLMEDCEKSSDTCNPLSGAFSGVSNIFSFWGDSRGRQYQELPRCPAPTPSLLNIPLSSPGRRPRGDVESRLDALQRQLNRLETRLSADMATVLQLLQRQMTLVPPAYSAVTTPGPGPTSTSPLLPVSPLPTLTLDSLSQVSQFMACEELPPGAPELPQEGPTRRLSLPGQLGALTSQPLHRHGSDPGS
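Also: peak tail current of the secondary pulse compared with the same well before compound.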

SMILES | hERG current change (%, negative = inhibition) at 10uM [%]
COc1ccc(CN(Cc2ccccn2)C(=O)CN2C(=O)C(C)Oc3ccccc32)cc1 (stereo not drawn) | -3.36
CCNCCOC(c1ccccc1)c1ccccc1.Cl | -31.8
N=c1c(C(=O)NCCc2ccccc2)cc2c(=O)n3ccccc3nc2n1Cc1ccco1 | -77.9
Cc1ccc(CC(=O)N2CCN(S(=O)(=O)c3ccccc3)CC2)cc1C | -55.5
Cc1ccc(-n2c(SCC(=O)OC(C)C)nnc2-c2ccco2)cc1 | -37.7
CCCN(CCC)CC(O)COc1ccc2c(c1)OCO2.Cl (stereo not drawn) | -28.8
Cl.N[C@@H](Cc1c[nH]c2ccccc12)c1nnc(SCc2c(F)cccc2Cl)o1 | 1.99
O=C1C=CC(=O)N1c1ccc(I)cc1Cl | 18.9
CCOC(=O)C1(Cc2cccc(OC)c2)CCN(Cc2cccc3cnccc23)CC1 | -39.3
COc1ccc(OCC(=O)N2CCN(S(=O)(=O)c3ccc(Cl)cc3)CC2)cc1 | -22.9
CCOC(=O)N1CCN(S(=O)(=O)c2ccc(C(=O)N(CCN(C)C)c3nc4ccc(CC)cc4s3)cc2)CC1.Cl | -51.9
O=C(NC1CCS(=O)(=O)C1)c1ccc(-c2ccc(Br)cc2)o1 (stereo not drawn) | -20.9
COc1cccc(C(=O)c2c[nH]c(C(=O)NCCCN(C)C)c2)c1 | -4.75
COc1ccc(N(C(=O)c2ccco2)C(C(=O)NC2CCCC2)c2cccs2)cc1OC (stereo not drawn) | 1.89
CCOC(=O)[C@@H]1[C@H]2COc3ccccc3[C@H]2N2C(=O)N(c3ccc(C)cc3)C(=O)[C@]12C | -1.42
O=C(O)C(=O)O.O=[N+]([O-])c1ccc(S(=O)(=O)N2CCN(Cc3c[nH]c4ccccc34)CC2)cc1 | -54.5
COc1ccc(-n2c(C)cc(C(=O)COC(=O)c3cc(NC(=O)c4cccs4)c(OC)c(OC)c3)c2C)cc1 | 6.03
COc1cccc(NC(=O)N2CCC(N3CCCCC3)CC2)c1 | -7.99
COC(=O)c1c(C)nn(-c2ccc(F)c(Cl)c2)c1-c1cc(C)on1 | -4.39
CC1CCCC(C)N1CCCNC(=O)Cn1cc2c(n1)CCCC2 (stereo not drawn) | -3.99
COc1cc2c(cc1OC)CN(c1nc(CN3CCCC3)nc3sc(C)c(C)c13)CC2 | -75.6
O=C(O)c1cn(Cc2ccccc2)c2ccccc2c1=O | -79.3

SMILES | hERG current change (%, negative = inhibition) at 10uM [%]
O=C(CCC1CCCN(Cc2ccc3c(c2)OCCO3)C1)NCc1ccccc1F (stereo not drawn) | -24.2
CCOc1ccc(-n2c(C)nc3cc(C(=O)NCC4CCCO4)ccc32)cc1 (stereo not drawn) | -15.2
CC(C)CC(=O)N1CCN(Cc2ccccc2[N+](=O)[O-])CC1.O=C(O)C(=O)O | -7.35
CC1CN(CCc2ccccc2)c2nc3c(c(=O)[nH]c(=O)n3C)n2C1 (stereo not drawn) | -35.9
CSc1ccccc1OCc1cc(C(=O)NCC(C)(C)N2CCOCC2)no1 | -93
Cc1cc(Nc2cccc(F)c2)n2nc(C)nc2n1 | -12.1
COc1ccccc1C1CCN(Cc2ccc(C)cc2)CC1 | -90
O=C(NCC1CCCO1)C1CCN(S(=O)(=O)c2cc(Cl)ccc2Cl)CC1 (stereo not drawn) | -19
CCCCN(CC)S(=O)(=O)c1ccc2c(c1)CCCN2C(C)=O | -43.3
CC1CC(NS(=O)(=O)c2cc3c4c(c2)CCN4C(=O)CC3)CC(C)(C)C1 (stereo not drawn) | -63.1
CCCCc1n(CC(=O)c2ccc(Cl)cc2)c2ccccc2[n+]1C.[Br-] | 8.02
Cc1sc2ncn(CC(=O)NCCCC(=O)N3CCN(c4ncccn4)CC3)c(=O)c2c1C | 7.64
Cc1cc(C)nc(N(C#N)Cc2ccccc2C)n1 | -51.4
Cc1cc(CNC(=O)c2cccnc2Cl)c2ccccc2n1 | -2.82
CCN(Cc1ccc(O)cc1)CC1CCCN(CCc2cccc(F)c2)C1 (stereo not drawn) | -71.1
COCCNC(=O)CCC1CCN(Cc2cccc(Oc3ccccc3)c2)CC1 | -55.3
Nc1nc(Cn2nnc(-c3ccccc3F)n2)nc(N2CCOCC2)n1 | -73.4
O=C(NCCCN1CCC(Cc2ccccc2)CC1)C1CC(=O)N(C2CCCC2)C1 (stereo not drawn) | -34.8
COc1ccc(CN(CCC(c2ccccc2)C2CCOC(C)(C)C2)C(C)=O)cc1 (stereo not drawn) | -11.6
Cc1nc2cc(NC(=O)c3ccc([N+](=O)[O-])s3)ccc2s1 | -9.99
OC(CN1CCCCC1)Cn1c2ccc(Cl)cc2c2cc(Cl)ccc21 (stereo not drawn) | -29.6
Cc1ccc(S(=O)(=O)NCCCCCC(=O)NC(C)(C)CO)cc1 | 13.7

SMILES | hERG current change (%, negative = inhibition) at 10uM [%]
O=C(NCc1ccccc1)C1CCC(=O)N(CC2CCCCC2)C1 (stereo not drawn) | 9.03
S=C(NCc1cccnc1)Nc1cccc(Cl)c1 | -9.78
CCOC(=O)Nc1ccc2c(c1)N(C(=O)CCN1CCOCC1)c1ccccc1S2.Cl | -7
CCCCOc1ccc(/C=C/C(=O)N(CC)CC(=O)Nc2ccc3c(c2)OCCO3)cc1OC | -28.9
O=C(CN1CCOCC1)N/N=C/c1ccccc1 | -14.4
CCN(CC(=O)NCc1cccs1)C(=O)c1ccc(S(=O)(=O)N(C)C)cc1 | 48.6
CCC1CCCCN1C(=O)c1cc2c(=O)n3cccc(C)c3nc2s1 (stereo not drawn) | 4.01
Cc1ccc(C(=O)C(OC(=O)CNC(=O)c2ccc(Cl)cc2)c2ccccc2)cc1 (stereo not drawn) | 2.15
CSCCC(NS(=O)(=O)c1ccc(C)cc1)C(=O)N1CCCC1 (stereo not drawn) | 2
CCCN(CC1CC1)C(=O)COC(=O)c1[nH]c(C)c(C(=O)OCC)c1C | -5.5
Cc1cc2occ(CC(=O)N(CC(C)C)c3c(N)n(Cc4ccccc4)c(=O)[nH]c3=O)c2cc1C | -18.4
COc1cccc(NC(=O)C(Cc2ccccc2)n2cccc2)c1 (stereo not drawn) | -17
Cc1ccccc1CNC(=O)CCC(=O)N1CCOc2ccccc21 | 7.41
COc1ccccc1N1CCN(C(=O)Cn2ncc3c([nH]c4ccccc43)c2=O)CC1 | 4.74
COc1ccc(Cl)cc1C(=O)C1CCCN(Cc2cnc(C)s2)C1 (stereo not drawn) | -38.1
CCOC(=O)CC(N)c1cccc([N+](=O)[O-])c1.Cl (stereo not drawn) | 2.9
COc1ccc(NS(=O)(=O)c2ccc(C)c(C(=O)NC3CCN(Cc4ccccc4)CC3)c2)cc1 | -51.1
CC(C)(C)NCC(O)CON=C1c2ccccc2-c2ccccc21 (stereo not drawn) | -28.5
CCN1CCN(c2ccc(NC(=O)c3ccccc3F)cc2Cl)CC1 | -70.1
COc1cccc(CN2CCCC(N3CCc4ccccc4C3)C2)c1O (stereo not drawn) | -17.7
O=C(NNC(=O)c1ccco1)c1cccc(Br)c1 | 0.684
CC(=O)c1ccc(S(=O)(=O)N2CCN(C(=O)c3ccc(-n4cncn4)c([N+](=O)[O-])c3)CC2)cc1 | -19.7

SMILES | hERG current change (%, negative = inhibition) at 10uM [%]
C=CCN1CCN(C(=O)c2cc3c(s2)CCC(CC)C3)CC1 (stereo not drawn) | -57.3
CC(CC(=O)N1CCN(S(=O)(=O)c2ccccc2)CC1)n1cncn1 (stereo not drawn) | 20.1
CN1C[C@@H]2C(c3ccccc3)C3(c4cccnc4)CC2(C3)[C@H]1c1ccccc1 (stereo partly drawn) | -46.5
Cc1ccc(S(=O)(=O)Nc2ccc(-c3nnc(SCC#N)n3C)cc2)cc1 | -11.3
CCOC(=O)C1CCN(CC(O)COc2ccc(C(C)(C)C)cc2)CC1.Cl (stereo not drawn) | -70.4
O=C(CON=C1c2ccccc2-c2ccccc21)NC12CC3CC(CC(C3)C1)C2 | -7.23
COc1cc(C(=O)OCCN2CCCCC2)ccc1O.Cl | 3.87
COc1ccc(NC(=O)CN2C(=O)C(C)Oc3ccc(C)cc32)cc1 (stereo not drawn) | 3.11
Cc1ccc(-c2nn3c(C)nnc3c3ccccc23)cc1S(=O)(=O)NC(C)c1ccccc1 (stereo not drawn) | -50.8
CCN1CCN(C(C(=O)NC2CCCC2)c2cc3c(cc2[N+](=O)[O-])OCO3)CC1 (stereo not drawn) | -1.51
CCc1ccccc1NC(=O)C1CCN(C(=O)c2cccs2)CC1 | -24.3
CCN(CC)S(=O)(=O)c1ccc(NC2CCN(Cc3ccccc3)CC2)nc1 | -57.9
CCOc1ccc(S(=O)(=O)N2CCN(C(=O)c3ccncc3)CC2)cc1 | 4.67
CC(C)C(=O)Nc1ccc(N2CCN(C)CC2)c(F)c1 | 14.2
CCCOc1ccc(/C=c2\sc3ncnn3c2=O)cc1 | 6.61
CCc1cc2c(N3CCN(C)CC3)ncnc2s1.Cl | -29
CC(C)C(=O)N1N=C(c2ccc(NS(C)(=O)=O)cc2)CC1c1cccs1 (stereo not drawn) | -68.7
CCOC(=O)c1ccc(NC(=O)c2cn(CCC#N)nc2-c2ccc3c(c2)OCCO3)cc1 | -4.59
COc1ccc(NC(=S)NCCc2ccc(F)cc2)c(OC)c1 | -19.4
Cc1ccc(-n2nnnc2-c2ccco2)cc1 | -2.37
CN(c1ccccc1)S(=O)(=O)c1cccc(NC(=O)Cn2cnc3ccccc3c2=O)c1 | -48.3
